Bioassay records as filed in PubChem.
The entries come from a sample that favours hits as a whole.
KDM5B inhibitor = Primary screen for KDM5B Histone Demethylases FDH-coupled qHTS. KDM5B demethylase, FDH-coupled NADH fluorescence (FDH is formaldehyde dehydrogenase). Potency, µM (highest dose often 57.7 µM), hits mostly inhibitors. 220,000 compounds, 2.6% hits. AID 1347165, 2019; active means well fitted inhibition curve with a large enough effect; further: 0% is about no effect; nearly all actives have a fitted effect of over 70% in size
Target sequence (Q9UGL1 whole entry, looked up): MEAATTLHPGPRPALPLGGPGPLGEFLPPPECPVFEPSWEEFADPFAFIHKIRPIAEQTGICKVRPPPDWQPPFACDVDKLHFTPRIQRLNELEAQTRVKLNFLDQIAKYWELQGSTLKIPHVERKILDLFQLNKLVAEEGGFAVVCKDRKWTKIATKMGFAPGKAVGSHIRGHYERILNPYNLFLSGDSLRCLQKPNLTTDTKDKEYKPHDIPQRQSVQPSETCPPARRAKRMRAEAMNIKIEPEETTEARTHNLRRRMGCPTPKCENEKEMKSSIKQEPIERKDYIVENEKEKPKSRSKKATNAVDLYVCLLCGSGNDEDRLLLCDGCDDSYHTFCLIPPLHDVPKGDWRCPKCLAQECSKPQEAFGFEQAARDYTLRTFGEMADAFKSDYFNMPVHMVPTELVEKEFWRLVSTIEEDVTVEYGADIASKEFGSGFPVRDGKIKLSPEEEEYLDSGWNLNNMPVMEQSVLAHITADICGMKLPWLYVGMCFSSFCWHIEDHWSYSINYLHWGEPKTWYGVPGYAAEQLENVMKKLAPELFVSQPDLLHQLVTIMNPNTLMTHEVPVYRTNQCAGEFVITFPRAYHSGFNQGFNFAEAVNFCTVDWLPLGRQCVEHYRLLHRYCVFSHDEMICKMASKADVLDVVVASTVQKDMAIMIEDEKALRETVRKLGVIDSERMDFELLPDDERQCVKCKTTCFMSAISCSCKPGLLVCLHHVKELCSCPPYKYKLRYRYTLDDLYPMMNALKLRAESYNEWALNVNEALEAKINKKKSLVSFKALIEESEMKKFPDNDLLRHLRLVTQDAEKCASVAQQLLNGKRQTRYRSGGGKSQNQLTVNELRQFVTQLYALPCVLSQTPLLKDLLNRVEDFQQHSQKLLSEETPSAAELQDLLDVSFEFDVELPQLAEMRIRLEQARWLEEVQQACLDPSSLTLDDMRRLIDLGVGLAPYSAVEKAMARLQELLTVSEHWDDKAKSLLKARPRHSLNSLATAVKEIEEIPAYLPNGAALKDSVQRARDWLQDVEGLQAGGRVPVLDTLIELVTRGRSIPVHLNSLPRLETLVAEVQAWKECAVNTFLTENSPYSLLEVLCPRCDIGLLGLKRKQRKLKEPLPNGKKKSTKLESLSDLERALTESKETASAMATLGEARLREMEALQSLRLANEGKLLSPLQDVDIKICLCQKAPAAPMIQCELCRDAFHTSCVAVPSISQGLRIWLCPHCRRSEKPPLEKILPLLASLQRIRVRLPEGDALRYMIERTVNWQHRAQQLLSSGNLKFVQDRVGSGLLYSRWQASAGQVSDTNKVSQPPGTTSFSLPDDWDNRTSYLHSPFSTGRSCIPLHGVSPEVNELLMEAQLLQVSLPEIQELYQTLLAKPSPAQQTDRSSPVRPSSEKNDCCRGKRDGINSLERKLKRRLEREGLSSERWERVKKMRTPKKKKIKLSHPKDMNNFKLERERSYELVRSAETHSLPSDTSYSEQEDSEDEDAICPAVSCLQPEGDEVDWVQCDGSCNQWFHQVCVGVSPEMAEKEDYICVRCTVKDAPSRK
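Coupled FDH/NAD⁺ fluorescence readout. KDM5BΔAP 200 nM final; compound titration, 10 min RT preincubation; substrate mix 12.5 µM H3K4me3, 25 µM 2-OG, 50 µM Fe(II), 100 µM ascorbate, 0.25 mM NAD⁺, 0.25 U/mL FDH; ΔRFU over 30 min.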
Numbers without * were called inactive; i = inactive; + = active, no number. Potency means the concentration at half of the fitted maximal effect.

SMILES	KDM5B inhibitor
O=C(Nc1cccc(OCC2CCCO2)c1)C1CCN(C(=O)C2CC2)CC1 (centres undefined)	i
Cc1ccc(S(=O)(=O)N2CCN(C(C(=O)O)c3c[nH]c4cc(Cl)ccc34)CC2)cc1 (centres undefined)	i
COc1cccc2sc(NC(=O)CSc3nncn3-c3ccc(C)cc3)nc12	i
COc1ccc(C(=O)N2CCC3(CC2)CC(=O)Nc2ccccc2O3)cc1	i
O=C1Cc2c(-c3cccc(N4CCOCC4)c3)n[nH]c2CN1CCOc1ccccc1	i
CCc1ccc(S(=O)(=O)c2nnn3c2nc(N2CCOCC2)c2ccccc23)cc1	i
CC1CCN(C(=O)COc2ccccc2-c2noc(-c3ccccc3F)n2)CC1	i
CC(C)NC(=O)c1nc(-c2ccc(Cl)nc2)c2cnccn12	+
CCC(C(=O)Nc1ccc2c(c1)CN(Cc1ccccc1OC)C(=O)C(C)O2)c1ccccc1 (centres undefined)	i
Cc1ccccc1-c1nccn2c(C3CN(C(=O)c4cc5ccccc5[nH]4)C3)ncc12	50.1µM*
COc1ccc(-c2ccc3c(c2)C(=O)N2CCN(C(=O)c4cccc(F)c4)C[C@@H]2C(=O)N3)cc1	17.8µM*
CCc1ccc(C(=O)c2cnc3cc(OC)c(OC)cc3c2N2CCOCC2)cc1	i
O=C1Nc2ccc(-c3ccccc3F)cc2C(=O)N2CCN(C(=O)c3ccccc3)C[C@H]12	39.8µM*
COc1ccccc1-c1cc(C(=O)N2CCOCC2)c2cnn(C)c2n1	i
Cc1cc2nc(/C(C#N)=C/c3ccc4c(c3)OCO4)[nH]c2cc1C	i
NC(=O)C1CC(O)CN1 (centres undefined)	i
CC(C)(C)c1ccnc(N[C@H]2CO[C@H]3[C@@H]2OC[C@@H]3NC(=O)NCc2ccccc2)n1	i
COc1ccccc1-c1n[nH]c2c1CC(=O)N(CC1CC1)C2	i
O=C1c2ccccc2N2C(=O)CCC2(C(=O)Nc2ccc(F)c(F)c2)N1Cc1ccccc1 (centres undefined)	i
Cc1nn(-c2ccc(F)cc2)c(Oc2ccccc2F)c1CCC(=O)N1CCCC1	i
O=C(Nc1nonc1-c1ccc2c(c1)CCCC2)c1cc(=O)c2ccc(Br)cc2o1	i
Cc1ccc(C(=O)COC(=O)c2ccccc2O)s1	i
COc1cccc(-c2cccc(CN)c2)c1	i
Clc1ccccc1C1(c2ccnc(-c3ccccc3)n2)CCNCC1	i
Cc1cc(C)c2c(n1)oc1c(=O)n(CC(=O)NC3CCCCC3)cnc12	i
SMILES	KDM5B inhibitor
Cc1cnc(C2CCC2)n1CC1CCN(C(=O)CCc2ccccc2)CC1	i
COc1ccc(CCNC(=O)c2cc(-c3ccccc3O)n[nH]2)cc1OC	i
CCC(C)C(NC(=O)C(C)NC(=O)CNC(=O)OCc1ccccc1)C(N)=O (centres undefined)	i
COC(=O)CNC(=O)c1cc(-c2ccccc2OC)c2cccn2n1	i
Cc1ccc(CNC(=O)CSc2n[nH]c(N)n2)cc1F	i
Cn1c(=O)c2nc(SCC(=O)NCc3ccccc3Cl)n(C)c2n(C)c1=O	i
COc1cccc(C(O)c2nc(C(=O)NCc3ccccc3)c(C)o2)c1 (centres undefined)	i
CNc1ccc(-c2noc([C@@H]3CCCN3Cc3cccnc3)n2)cn1	i
COc1ccc2c(c1)c(CN1CCOCCNC(=O)CC1)cn2C(C)C	20µM*
O=C(COc1ccccc1Cl)NC1CCCN(c2ncccn2)C1 (centres undefined)	i
COc1ccc(C(N)=O)c(OCc2coc(-c3ccccc3)n2)c1	i
CCc1noc(-c2ccn3c(CNC(=O)C(CC)c4ccccc4)nnc3c2)n1 (centres undefined)	i
O=C(NC1CCN(c2cc(-c3ccc(F)cc3)[nH]n2)CC1)c1ccc(F)c(Cl)c1	i
COC(=O)[C@H](Cc1ccc(OC)cc1)NC(=O)[C@H]1CN(S(=O)(=O)c2ccccc2)CCN1C(=O)c1cccs1	i
Cc1ccc(C)c(C(=O)Cn2nc(C(=O)O)c3ccccc3c2=O)c1	i
CCCNC(=O)CNC(=O)c1ccc2ccccc2n1	i
O=c1c2cc(-c3cccs3)nn2ccn1CC(O)c1cccc(Cl)c1 (centres undefined)	20µM*
O=c1c2sccc2ncn1Cc1coc(-c2ccccc2Cl)n1	i
CN(CC(=O)NC(C)(C)C)C(=O)/C=C/c1ccc(C#N)cc1	i
Cc1ccc(-n2ncc3c2NC(=O)CC32C(=O)N(CC(N)=O)c3ccccc32)cc1C (centres undefined)	i
c1ccc(Cn2ncc3c2CCCC3NCc2ccsc2)cc1 (centres undefined)	i
Cc1cc(C)cc(CC(CC(=O)O)C(=O)Nc2cccc(C(F)(F)F)c2)c1 (centres undefined)	i
COc1ccc(-c2cc(-c3ccc(N4CCOCC4)nc3)cn3cncc23)cn1	8.91µM*
CC(=O)Nc1ccc(S(=O)(=O)N[C@H]2CO[C@H]3[C@@H]2OC[C@@H]3Nc2nccc(-c3cccs3)n2)cc1	25.1µM*
CC(C)NC(=O)c1cc(-c2ccc(Cl)nc2)nc2c1cnn2C	56.2µM*
SMILES	KDM5B inhibitor
Cc1nc(N2CCCC2)cc(N2CCN(C(=O)c3ccc(C(F)(F)F)cc3)CC2)n1	i
CCOc1ccc(C(=O)Nc2cnc3ccccc3c2)cc1OC	i
O=C(NNC(=O)C1CCCCC1)c1ccccc1F	i
O=C(Nc1ccc(I)cc1)C1CCCCC1	i
Cc1ccc(C)c(C(O)Cn2ccn3nc(-c4cccs4)cc3c2=O)c1 (centres undefined)	20µM*
CNc1ncc(C(=O)N2CCCC3(CCC(=O)N(CCOC)C3)C2)cn1 (centres undefined)	28.2µM*
COc1ccc(NC2CCCN(CC(=O)Nc3ccc(C)cn3)C2)cc1 (centres undefined)	15.8µM*
COc1cccc(CN2CC3(CCN(C)C3)c3cc(C(=O)NC4CCCCC4)ccc32)c1 (centres undefined)	35.5µM*
COCC1CCN(c2ccc(-c3nc(-c4ccccc4C)no3)cn2)C1 (centres undefined)	31.6µM*
O=c1[nH]c(N2CCN(c3ccc(F)cc3)CC2)nc2c1CCC2	i
CCC(C(=O)NCc1ccc(OC)cc1)c1ccccc1 (centres undefined)	i
O=C(CCc1ccsc1)N(Cc1ccccn1)C1CC1	i
C[C@H](C(=O)NCCN1CCOCC1)C1CC[C@@]2(C)Cc3sc(-c4ccccc4)nc3[C@@H](C)[C@@H]2[C@H]1O (some centres undefined)	25.1µM*
COc1ccc([C@H]2C[C@@H](O)[C@@H](O)[C@@H]2NC(=O)c2cc(C)n(C)n2)cc1	i
O=C(c1cn(C2CCCCC2)nn1)N1CCSCC1	i
O=C(Nc1cccc2c1CCCC2)c1ccc(S(=O)(=O)NC2CC2)cc1	i
COc1ccc(CNC(=O)c2ccc3c(c2)N(C(=O)c2ccc(F)cc2)CC3)cc1	i
COC(=O)CNC(=O)c1cc(-c2ccccc2OC)c2nncn2n1	i
COc1cccc(Nc2ncc3c(n2)C(C)(C(=O)N2CCN(c4ccccn4)CC2)CC3)c1 (centres undefined)	i
COc1ccccc1C(=O)N1CCCn2nc(C)c(-c3ccccc3N3CCCC3)c21	12.6µM*
Cc1ccc(C(NC(=O)N2CCN(C)CC2)C(Cl)(Cl)Cl)cc1F (centres undefined)	i
Cc1nc(C)c(C(=O)N2CCC[C@H](n3c(=O)n(Cc4ccccc4)c4cccnc43)C2)s1	i
CC(C)c1nnc(NC(=O)c2cc(=O)c3cc(Cl)ccc3o2)s1	i
